# The full ranking holds about 1,100 compounds; the median of “Wnt reporter firefly/Renilla luciferase ratio relative to plate median” is about 1.1, and the highest 2% start at about 1.6. The sample holds the highest values, similar compounds and a random draw of the others, so the mix is not that of the screen.
# Test system: HEK293T (UBE3A T485A transfected, BAR Wnt reporter)
# Experiment: Wnt reporter firefly/Renilla luciferase ratio relative to plate median (fold (linear ratio)); higher = more Wnt/beta-catenin reporter activation
# Conditions: 24 h
# Method in brief: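 Chemicals at 0.01–100 uM were left on transfected HEK293T cells for 24 h, after a four-hour wait following transfection. The cells held a BAR firefly luciferase Wnt reporter, TK-Renilla and an expression plasmid. Wnt activity, as the firefly/Renilla ratio from a Dual-Glo luciferase readout, and cell health, as raw Renilla, were median-centred within each plate. Results average four biological replicates.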
Structure (SMILES),Wnt reporter firefly/Renilla luciferase ratio (concentration: 0.01 uM),Wnt reporter firefly/Renilla luciferase ratio (concentration: 0.1 uM),Wnt reporter firefly/Renilla luciferase ratio (concentration: 1 uM),Wnt reporter firefly/Renilla luciferase ratio (concentration: 10 uM),Wnt reporter firefly/Renilla luciferase ratio (concentration: 100 uM)
CCOP(=O)(OCC)Oc1nc(Cl)c(Cl)cc1Cl [Chlorpyrifos oxon],0.967,0.876,1.02,0.861,0.591
C=CCOC(=O)c1ccccc1C(=O)OCC=C [Diallyl phthalate],–,1.17,1.04,1.22,1.09
CNC(=O)Oc1cccc2c1OC(C)(C)O2 [Bendiocarb],1.3,1.17,1.01,0.983,1.38
c1ccc(N=Nc2ccccc2)cc1 [Azobenzene],–,1.35,1.05,1.38,1.1
"CCCCCCCCCc1ccc(O)cc1 [4-Nonylphenol, branched]",–,1.17,1.09,0.969,1.71
CC(C)N1C(=O)c2ccccc2NS1(=O)=O [Bentazone],1.46,0.947,0.964,0.949,0.329
"Clc1cccc(Cl)c1 [1,3-Dichlorobenzene]",–,1.15,1.18,1.45,1.77
O=[N+]([O-])c1c(Cl)c(Cl)c(Cl)c(Cl)c1Cl [Pentachloronitrobenzene],0.743,0.765,1,0.856,1.26
CCOc1cccc([C@]2(N3CCN(c4ccccc4)CC3)CC[C@@H](C)CC2)c1.CS(=O)(=O)O,–,1.38,0.926,1.05,1.12
CCNC(=O)NC(=O)/C(C#N)=N/OC [Cymoxanil],1.42,1.34,1.15,1.29,1.1
CCCCCCCCCc1ccc(O)cc1 [4-Nonylphenol],–,0.995,0.971,1.16,0.953
Cn1cc(-c2ccccc2)c(=O)c(-c2cccc(C(F)(F)F)c2)c1 [Fluridone],–,1.28,0.917,0.825,0.175
CC(C)(C)c1ccc(O)cc1 [4-tert-Butylphenol],–,0.97,1.1,0.863,1.21
"C=CC(=O)NCNC(=O)C=C [N,N'-Methylenebisacrylamide]",–,0.951,0.999,1.03,1.21
CN1COCN(Cc2cnc(Cl)s2)C1=N[N+](=O)[O-] [Thiamethoxam],1.14,1.19,1.01,0.971,1.2
Cc1cc(N=Nc2ccccc2C)ccc1N [2-Amino-5-azotoluene],–,1.18,0.968,1.06,0.582
O=C(Nc1ccccc1)Nc1ccnc(Cl)c1 [Forchlorfenuron],1.1,1.16,0.957,0.694,–
COP(=S)(OC)SCn1nnc2ccccc2c1=O [Azinphos-methyl],1.01,0.911,0.978,0.89,0.837
"Clc1cccc(Cl)c1Cl [1,2,3-Trichlorobenzene]",–,1.09,1.1,1.05,1.01
CCCN(CCOc1c(Cl)cc(Cl)cc1Cl)C(=O)n1ccnc1 [Prochloraz],1.14,1.15,0.904,1.05,0.247
CON=C(C(=O)OC)c1ccccc1CON=C(C)c1cccc(C(F)(F)F)c1 [Trifloxystrobin],0.871,1.03,0.939,0.327,–
COc1cccc(NCC(F)Cn2c3ccc(Br)cc3c3cc(Br)ccc32)c1 (configuration not stated),0.859,1.11,1.28,0.896,1.01
CCOP(=S)(OCC)SCn1c(=O)oc2cc(Cl)ccc21 [Phosalone],1.62,1.45,1.27,1.03,0.607
CNC(=O)Oc1cccc2ccccc12 [Carbaryl],0.987,1.18,1.07,0.714,0.629
